VP16 counter – counter-screen for ROR gamma inhibitors: Gal4-VP16 reporter | Drosophila S2 Gal4-VP16 UAS-luciferase, luminescence, 20 h | Potency, µM (highest dose often 53.6 µM), for the others: at the highest dose activity, negative = inhibition, usual class: inhibitors | 3.5% of 310,000 active;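 further: Gal4-VP16 expression switched on by copper sulfate through the metallothionein promoter; potency means the concentration at half of the fitted maximal effect; on the % scale 0 is the no-effect control and ±100 the full control effect; nearly all actives have a fitted effect of over 50% in size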
p53 reactivator – mutant p53 re-activation in reporter cells; 0.063% of 320,000 active; Potency, µM (highest dose often 92.2 µM), for inactives: at the highest dose activity change, positive = activation, actives largely listed as activators; H1299 p53-A138V BP100-luciferase reporter, luminescence, 24 h; AID 504706; further: potency means the concentration at half of the fitted maximal effect; % of control where 0% means no effect; nearly all actives have a fitted effect of over 45% in size
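p53-null H1299 cells stably carrying temperature-sensitive p53-A138V and a BP100-luciferase reporter were pinned with compounds (4-point, 1:5 series) and held 24 hrs at 37 deg C. Luminescence was read 10 min after detection reagent.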
BRCA1 expr up – activators of BRCA1 expression. MCF7-BRCA1-FFLuc reporter, luminescence, 48 h; response scale: scaled: vehicle 0%, 10 µM genistein 100%. Potency, µM (series often up to 46.1 µM), for the others: at the highest dose activation, most hits filed as activators. 1.1% of 380,000 active; further: potency means the concentration at half of the fitted maximal effect; nearly all actives have a fitted effect of over 80% in size
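Cells: MCF7-BRCA1-FFLuc, 2000/well. Exposure: 48 h, 37 °C, 5% CO2. Read: luminescence, 15 min post-substrate. Controls: genistein 10 microM (maximal activation), DMSO (neutral).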
RORgamma inh – blocks mouse ROR gamma transcriptional activity; P51450; Drosophila S2 Gal4-RORgamma UAS-luciferase reporter, 20 h; Potency, µM (highest dose often 53.6 µM), for the others: top-dose activity change, negative = inhibition, most hits filed as inhibitors; 5.4% of 310,000 active; AID 2551; further: potency means the concentration at half of the fitted maximal effect; on the % scale 0 is the no-effect control and ±100 the full control effect; nearly all actives have a fitted effect of over 60% in size
Target sequence (P51450 whole entry, looked up, the tested form may be a part): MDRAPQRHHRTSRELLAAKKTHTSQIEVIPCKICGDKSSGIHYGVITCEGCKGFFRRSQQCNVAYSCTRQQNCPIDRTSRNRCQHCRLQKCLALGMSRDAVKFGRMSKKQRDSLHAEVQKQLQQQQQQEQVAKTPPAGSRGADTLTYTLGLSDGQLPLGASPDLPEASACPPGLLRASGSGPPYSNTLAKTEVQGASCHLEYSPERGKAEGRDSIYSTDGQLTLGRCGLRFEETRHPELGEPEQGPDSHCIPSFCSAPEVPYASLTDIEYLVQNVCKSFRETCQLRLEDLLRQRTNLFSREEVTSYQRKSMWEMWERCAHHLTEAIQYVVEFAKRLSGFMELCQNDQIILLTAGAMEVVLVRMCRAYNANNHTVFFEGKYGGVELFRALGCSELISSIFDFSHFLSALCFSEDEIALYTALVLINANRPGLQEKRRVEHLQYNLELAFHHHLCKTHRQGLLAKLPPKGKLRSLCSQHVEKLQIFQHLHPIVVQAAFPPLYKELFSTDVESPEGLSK
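Stably transfected Drosophila Schneider cells are the test system, with ROR gamma fused to Gal4 and luciferase under UAS control; luminescence is read after 20 hr of 700 uM copper sulfate induction at ambient temperature.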
Giardia killer – kills Giardia lamblia; Giardia lamblia trophozoite viability; activity change, % at 7.66 µM, hits read low; 0.15% of 340,000 active; AID 540267; in the data active means activity change below about -80%; inconclusive means between about -30% and that limit;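 further: parasites exposed to compound for two days anaerobically before the ATP read; on the % scale 0 is the no-effect control and ±100 the full control effect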
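Luminescence from cellular ATP indicates surviving trophozoites (100 cells/well) following 48 hrs anaerobic compound treatment at 37 deg C; signal develops 15-30 min at room temperature.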
ELG1 DNA repair – inhibitors of ELG1-dependent DNA repair in HEK293T cells. HEK293T ELG1-luciferase reporter, luminescence, 16 h; DNA damage induced by 5-fluorouridine. Potency, µM (series often up to 46.1 µM), without a hit: at the highest dose activity change, negative = inhibition, actives largely listed as inhibitors. 2.3% of 330,000 active. AID 504467; further: potency means the concentration at half of the fitted maximal effect; on the % scale 0 is the no-effect control and ±100 the full control effect; nearly all actives have a fitted effect of over 55% in size
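Luminescence from the luciferase reporter, measured 30 min after ONE-Glo reagent at room temperature, was the read-out. Beforehand, 2,000 cells per well were exposed for 16 hr at 37 °C to 5-fluorouridine together with compound or vehicle.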
Active calls of the source: *; ? = inconclusive; . = not tested or not shown; [ ] = another dose, or the depositor's remark. A selection: hits, their analogues and other compounds. The true share with any hit is near 7.6%. Unless noted, the call rests on the fitted dose curve; in most records, active means well fitted curve in the direction sought with a large enough effect; inconclusive means small, poorly fitted or top-dose-only effect, or another doubt; inactive means no such curve, though single readings can be large; an effect the other way counts as inactive or inconclusive.

SMILES	VP16 counter	p53 reactivator	BRCA1 expr up	RORgamma inh	Giardia killer	ELG1 DNA repair
Cc1ccc(COc2ccc(/C=N/O)cc2)cc1	?	?	?	8.9µM*	-19	?
Cc1cnc(C(=O)Nc2nccs2)cn1	11µM*	?	68%	3.5µM*	?	?
O=C(CCNC(=O)c1ccc(Cl)cc1)NCc1cccc(C(F)(F)F)c1	.	2%	-13%	.	10	?
O=C(Nc1ccc(N2CCN(C(=O)c3ccc(Cl)cc3)CC2)cc1)c1ccc(Br)o1	5%	3%	-22%	36%	1	21µM*
CCOC(=O)c1c(NC(=O)CN2CCN(C(=O)c3ccco3)CC2)sc(C(N)=O)c1C	-8%	5%	-19%	-10%	-16	23µM*
Cc1ccc(-c2cc(C(F)F)n3ncc(C(=O)N4CCN(c5ccccn5)CC4)c3n2)cc1	-28%	-5%	-57%	45%	21	3.7µM*
CCOC(=O)c1cccc(C2=CC(=O)C[C@H](c3ccc(OC)cc3)C2)c1	.	13µM*	11µM*	.	-1	?
COc1ccccc1-n1c(=O)c2c3c(sc2n2c(=S)[nH]nc12)CCC3	-30%	-6%	-24%	13µM*	-9	10%
O=c1c2c(nc3cc(-c4ccc(Br)cc4)[nH]n13)CCCC2	-11%	-1%	?	-6%	0	-13%
O=C(Nc1nccs1)c1ccc([N+](=O)[O-])cc1	-7%	8%	?	8.9µM*	1	?
COc1ccccc1NC(=S)NC(=O)C1CC1	?	-1%	2%	13µM*	-6	-8%
CN1CCN(CC(=O)N/N=C\c2c[nH]c3ccccc23)CC1	22µM*	9%	.	?	.	?
Cc1cc(N/N=C/c2ccncc2)nc2ccccc12	-2%	-2%	5.6µM*	?	7	?
CC(Cl)C(=O)N1c2ccccc2CCc2ccccc21 (stereo not drawn)	-2%	2%	-12%	9%	8	-14%
Cc1cc(N)n2ncc(-c3ccc(Cl)cc3)c2n1	20%	?	36%	28%	15	?
CN1C(=O)c2cccc(NCCCCCCN3C(=O)c4ccccc4C3=O)c2C1=O	0%	-1%	-21%	14%	22	15µM*
O=C1[C@H]2[C@H]3[C@H](O)[C@H](O)C/C(=N/OCc4ccccc4)[C@H]3CC[C@@H]2C(=O)N1C[C@@H]1CCCO1	-5%[10 µM]	.	.	8%[10 µM]	.	.
O=C(COc1ccc2ccc(=O)oc2c1)Nc1nccs1	-4%	?	52%	0%	-15	?
COCCn1c(=S)[nH]c2cc(C(=O)N3CCN(Cc4ccc5c(c4)OCO5)CC3)ccc2c1=O	0%	-2%	-87%	13%	36	5.2µM*
O=C(c1ccco1)N1CCN(C(=O)c2cc(-c3ccccn3)nc3ccc(Cl)cc23)CC1	-3%	-9%	-39%	6%	-13	10µM*
CC1(C)Oc2ccc3ccc(=O)oc3c2/C(=C/NCCN/C=C2\C(=O)C(C)(C)Oc3ccc4ccc(=O)oc4c32)C1=O	-18%	-4%	.	-1%	.	8.2µM*
CCNc1nc2c(c(=O)n(C)c(=O)n2C)n1CCCc1ccccc1	11µM*	.	-45%	?	0	?
CN(C(=O)COc1ccccc1C(=O)NCCOc1ccccc1)c1ccccc1	7.9µM*	-14%	-89%	?	-16	10µM*
CS(=O)(=O)Cc1ccc(C(=O)N2CCCC2c2cccs2)cc1 (stereo not drawn)	1%	2%	0%	-4%	9	11%
Nc1nc2ccccc2n1C(=O)c1ccc(F)cc1	11µM*	-3%	-6%	2.2µM*	-23	?
SMILES	VP16 counter	p53 reactivator	BRCA1 expr up	RORgamma inh	Giardia killer	ELG1 DNA repair
CCOC(=O)CSC1=NC(=O)/C(=C\c2ccc(Cl)cc2)S1	13µM*	?	?	-26%	-7	22%
Cc1nn(Cc2ccc(C(=O)Nc3nccs3)cc2)c(C)c1Cl	?	3%	-14%	13µM*	7	?
COC(=O)c1ccc2nc(C3CCCCC3)c(Cc3ccccc3C(F)(F)F)n2c1	.	.	-26%	.	.	.
CCCC(=O)Nc1ccc(C(=O)NNC(=O)c2cccs2)cc1	6%	1%	2%	14%	-2	17%
COc1cc(C(C)=O)ccc1OCC(O)CN1CCN(c2cc(C)cc(C)c2)CC1 (stereo not drawn)	7%	-2%	-25%	17%	-25	13µM*
O=[N+]([O-])c1cc(/C=N/N/C(=N/c2ccccn2)c2ccccn2)ccc1O	4.5µM*	10%	-17%	1.4µM*	-29	?
COc1ccccc1C1c2ccc3ccccc3c2Oc2ncn(CCCO)c(=N)c21 (stereo not drawn)	-9%	-4%	-15%	-38%	-20	7%
COc1cc(OC)cc(-c2nnc(SCc3cccc(C(=O)O)c3)o2)c1	7.1µM*	-7%	-25%	?	-4	-1%
CCc1ccccc1NC(=S)N(CCN1CCOCC1)C1CCN(C(C)=O)CC1	7%	4%	-8%	-12%	-3	-14%
CCc1noc(C)c1C(=O)NCCc1ccccc1	.	?	10µM*	.	13	?
COc1ccc(Cc2nc3ccccc3n2CC(=O)N/N=C/c2ccc(C)cc2O)cc1OC	6.3µM*	-1%	-51%	3.5µM*	0	-8%
Cc1ccc(NC(=O)Nc2ccc3c(c2)OCO3)cc1F	?	?	0.89µM*	8%	-16	?
CC(C)(C)c1cc(S(=O)(=O)CCc2ccncc2)cc(C(C)(C)C)c1F	-10%	-6%	-1%	-4%	2	4%
CCc1c(C)sc(NC(=O)c2ccccc2[N+](=O)[O-])c1C(N)=O	-3%	-1%	-21%	30%	?	10%
COCCCn1cc(CN2CC(N3CCN(C4CCN(C)CC4)CC3)CS2(=O)=O)nn1 (stereo not drawn)	.	.	2%	.	.	.
C1=C(c2cc3ccccc3cn2)CCCC1	.	?	10µM*	.	-2	?
COc1ccc(CCn2c(N)c(C(=O)NCc3ccco3)c3nc4ccccc4nc32)cc1	?	-8%	-59%	?	3	21µM*
O=C(c1ccccc1F)N1CCc2ccccc21	16%	-2%	4%	-17%	-5	2%
COc1ccc(-n2nc(C(=O)Nc3ccc(OC)c(OC)c3)c3c4ccccc4n(C)c3c2=O)cc1	-2%	-2%	-35%	24%	2	8.2µM*
CCOc1ccccc1Oc1cn[nH]c1-c1ccc(OCC(=O)NN)cc1O	-3%	-1%	-30%	0%	-5	?
NS(=O)(=O)c1ccc(CCNC(=O)c2cccc3ccccc23)cc1	6%	-3%	-22%	-21%	11	9%
CC(C)n1cnc2cc(NC(=O)c3ccco3)ccc21	-20%	?	?	-41%	?	?

Screens (PubChem)
